# Test results published in PubChem BioAssay.
# Values without a mark were called inactive. How the calls were made is not given here.
# Molecular target: Pantothenate synthetase (Mycobacterium tuberculosis (strain ATCC 25618 / H37Rv)) (UniProt P9WIL5)
# Assay: Coupled enzyme confirmation of inhibitors against recombinant Mtb PanC (AID 375);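 further: 0% = full reaction with vehicle and 100% = no enzyme background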
# Conditions: coupled enzyme assay; at 10 µM, hits give high values
# Chain of Pantothenate synthetase (Mycobacterium tuberculosis (strain ATCC 25618 / H37Rv)) (P9WIL5 whole entry, looked up): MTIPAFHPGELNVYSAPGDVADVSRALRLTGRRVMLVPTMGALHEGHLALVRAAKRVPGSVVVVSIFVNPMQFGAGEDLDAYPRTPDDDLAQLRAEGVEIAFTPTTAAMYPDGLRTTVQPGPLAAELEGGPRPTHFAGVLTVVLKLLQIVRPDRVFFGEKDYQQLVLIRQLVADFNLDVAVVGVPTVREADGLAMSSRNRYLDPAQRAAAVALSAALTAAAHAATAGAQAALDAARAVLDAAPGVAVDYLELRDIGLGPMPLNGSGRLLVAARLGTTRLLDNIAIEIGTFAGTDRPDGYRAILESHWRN
row,Compound,inhibition
1,O=C(CSc1oc(-c2ccco2)nc1S(=O)(=O)c1ccccc1)NCC1CCCO1 (stereo not given),0%
2,CCNC(=O)N(C(=O)NCC)n1c(C)nnc1C,0%
3,Cc1ccc2ncnc(NCCCN3CCOCC3)c2c1,1%
4,Cc1cccc(-n2ncc3c(NCc4cccs4)ncnc32)c1,0%
5,Cc1ccc(Cl)cc1N1CCN(C(=O)C2CCCN(S(=O)(=O)c3cnc[nH]3)C2)CC1 (stereo not given),0%
6,COC(=O)c1ccccc1NC(=O)C1CCN(S(=O)(=O)c2cc(C)ccc2OC)CC1,0%
7,CCCCN=CC1=C(O)C(C(=O)OC)C(C)(C)CC1=O (stereo not given),0%
8,O=C(Cn1c(=O)[nH]c2ccsc2c1=O)N1CCN(c2ccc(F)cc2)CC1,0%
9,COc1ccc(-c2ccc(-c3nnc(-c4ccncc4)o3)cc2)cc1,4%
10,O=C(Nc1ccncc1)c1cc2ccccc2o1,3%
11,COCCn1nnnc1CN(Cc1cccnc1)Cc1cc2cc(OC)ccc2[nH]c1=O,6%
12,Cc1ccc(C)c(NC(=O)C2CCC(C)(C(=O)O)C2(C)C)c1 (stereo not given),0%
13,O=c1cc(CN2CCN(c3ccc(F)cc3)CC2)nc2sccn12,0%
14,COc1ccccc1-c1nnc2sc(-c3ccc(N(C)C)cc3)nn12,5%
15,Cc1ccc(CN2CCN(C(=O)C3CCC3)CC2)cc1,3%
16,CCOc1ccc(N2CC(C(=O)Nc3ccccc3OC)CC2=O)cc1 (stereo not given),0%
17,COc1ccc(CNC(=O)Cn2nc(C(F)(F)F)c3c2CCC3)cc1,3%
18,N#Cc1cc2c(nc1SCC(=O)N1CCCCC1)CCCC2,0%
19,O=C(Nc1ccncc1)c1cccc(F)c1,6%
20,CC(C)CCNC(=O)Cn1c(NCCC(C)C)nc2c1c(=O)n(C)c(=O)n2C,0%

row,Compound,inhibition
1,COc1cc(NC(=O)Cc2nn(C)c(=O)c3ccccc23)cc(OC)c1,0%
2,O=C(O)CSc1ncn[nH]1,0%
3,CC1(C)Cc2c(c(-c3ccccc3)nc(N3CCCC3)c2C(N)=O)CO1,4%
4,CCOC(=O)CN1CC23C=CC(O2)C(C(=O)NC2CCCC2)C3C1=O (stereo not given),3%
5,CC1=C(C(=O)N2CCCCC2)C(c2cccs2)C2=C(CCCC2=O)N1 (stereo not given),0%
6,CCOC(=O)CSC1=C(C#N)C(c2ccc3c(c2)OCO3)CC(=O)N1 (stereo not given),0%
7,COc1ccc2c(=O)c3c(=O)n(Cc4ccco4)c(C(C)C)nc3oc2c1,0%
8,COc1ccc(S(=O)(=O)NCc2ccc(C(=O)O)cc2)cc1,0%
9,CN(C)c1ccc(C=NCC2(O)CCOC(C)(C)C2)cc1 (stereo not given),3%
10,C=CCSc1ncccc1C(=O)O,0%
11,COc1cc(OC)cc(-c2nc(N)n[nH]2)c1,0%
12,Cc1ccc(S(=O)(=O)Nc2cc(C(=O)O)ccc2N2CCCCC2)cc1,0%
13,O=C(Nc1cccc2ccccc12)N1CCOCC1,0%
14,Cc1cccc(-n2ncc3c(NCc4cccnc4)ncnc32)c1,7%
15,Cn1c(=O)c2c(ncn2CCO)n(C)c1=O,1%
16,O=C1c2ccccc2C(=O)N1CCC(=O)N1CCc2ccccc21,0%
17,O=C(Nc1ccc(-c2noc(-c3cccs3)n2)cc1)c1cccnc1,0%
18,COc1ccc(OC)c(Nc2ncnc3c2cnn3-c2ccccc2)c1,0%
19,CC1=C(C(=O)OCCOC(C)C)C(c2cc3c(cc2Br)OCO3)C2=C(CCCC2=O)N1 (stereo not given),0%
20,COc1ccc(OC)c(S(=O)(=O)Nc2ccccc2C(=O)O)c1,6%
